# Out of some 3,200 compounds screened, about 300 (9.4%) showed activity. Many of the other results were omitted from the sample, so actives are more common in it than they were. Unmarked numbers belong to inactive results.
# Test system: A673/TR/shEF
# Assay: cell viability (LOESS-normalised, relative to median of negative controls) (log2 ratio); higher = more viable cells (less compound effect), active = hit call of the paper (over 3 MAD below the median)
# Settings: treatment time: 72 h
# Procedure, shortened: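 Viability of A673/TR/shEF Ewing sarcoma cells was determined by CellTiter-Glo luminescence. The cells, at 1,500 per well in 384-well plates, were grown with or without doxycycline from 24 h before compound addition to switch on EWS-FLI1 shRNA knockdown, then exposed for three days to library compounds at two or more concentrations or to DMSO controls. Signals were LOESS-corrected plate by plate, normalised to the negative-control median and log2-transformed.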
# [1] = 0.25 µM, library screen: screen1, EWS-FLI1 expression: high (no doxycycline)
# [2] = 0.25 µM, library screen: screen1, EWS-FLI1 expression: low (doxycycline-induced shRNA knockdown)
# [3] = 2.5 µM, library screen: screen1, EWS-FLI1 expression: high (no doxycycline)
# [4] = 2.5 µM, library screen: screen1, EWS-FLI1 expression: low (doxycycline-induced shRNA knockdown)
# [5] = 0.25 µM, library screen: screen2, EWS-FLI1 expression: high (no doxycycline)
# [6] = 0.25 µM, library screen: screen2, EWS-FLI1 expression: low (doxycycline-induced shRNA knockdown)
# [7] = 2.5 µM, library screen: screen2, EWS-FLI1 expression: high (no doxycycline)
# [8] = 2.5 µM, library screen: screen2, EWS-FLI1 expression: low (doxycycline-induced shRNA knockdown)
# [9] = 0.103 µM, library screen: screen3, EWS-FLI1 expression: high (no doxycycline)
# [10] = 0.103 µM, library screen: screen3, EWS-FLI1 expression: low (doxycycline-induced shRNA knockdown)
# [11] = 0.308 µM, library screen: screen3, EWS-FLI1 expression: high (no doxycycline)
# [12] = 0.308 µM, library screen: screen3, EWS-FLI1 expression: low (doxycycline-induced shRNA knockdown)
# [13] = 0.926 µM, library screen: screen3, EWS-FLI1 expression: high (no doxycycline)
# [14] = 0.926 µM, library screen: screen3, EWS-FLI1 expression: low (doxycycline-induced shRNA knockdown)
# [15] = 2.8 µM, library screen: screen3, EWS-FLI1 expression: high (no doxycycline)
# [16] = 2.8 µM, library screen: screen3, EWS-FLI1 expression: low (doxycycline-induced shRNA knockdown)
# [17] = 8.3 µM, library screen: screen3, EWS-FLI1 expression: high (no doxycycline)
# [18] = 8.3 µM, library screen: screen3, EWS-FLI1 expression: low (doxycycline-induced shRNA knockdown)
# [19] = 25 µM, library screen: screen3, EWS-FLI1 expression: high (no doxycycline)
# [20] = 25 µM, library screen: screen3, EWS-FLI1 expression: low (doxycycline-induced shRNA knockdown)
# [21] = 0.025 µM, library screen: screen1, EWS-FLI1 expression: high (no doxycycline)
# [22] = 0.025 µM, library screen: screen1, EWS-FLI1 expression: low (doxycycline-induced shRNA knockdown)
# [23] = 25 µM, library screen: screen1, EWS-FLI1 expression: high (no doxycycline)
# [24] = 25 µM, library screen: screen1, EWS-FLI1 expression: low (doxycycline-induced shRNA knockdown)
smiles,measurement,setting,value
Cc1cc(Cl)ccc1OCC(O)CN1CCN(C)CC1 (centres undefined),cell viability (log2),[1],0.0377
same,cell viability (log2),[2],0.029
same,cell viability (log2),[3],0.0948
same,cell viability (log2),[4],0.184
N[C@@H](C=O)[C@@H](O)[C@H](O)[C@H](O)CO,cell viability (log2),[1],0.0986
same,cell viability (log2),[2],0.0199
same,cell viability (log2),[3],0.192
same,cell viability (log2),[4],0.145
CN(C)CCC=C1c2ccccc2C=Cc2ccccc21,cell viability (log2),[1],0.131
same,cell viability (log2),[2],0.0615
same,cell viability (log2),[5],0.206
same,cell viability (log2),[6],0.141
same,cell viability (log2),[3],0.117
same,cell viability (log2),[4],0.104
same,cell viability (log2),[7],0.126
same,cell viability (log2),[8],0.0683
CN(C)CC/C=C1\c2ccccc2COc2ccccc21,cell viability (log2),[1],0.126
same,cell viability (log2),[2],0.129
same,cell viability (log2),[5],0.0848
same,cell viability (log2),[6],0.0467
same,cell viability (log2),[3],0.131
same,cell viability (log2),[4],0.118
same,cell viability (log2),[7],0.142
same,cell viability (log2),[8],0.121
CN(C)CCC=C1c2ccccc2CCc2ccccc21,cell viability (log2),[1],0.0816
same,cell viability (log2),[2],0.086
same,cell viability (log2),[5],-0.148 (active)
same,cell viability (log2),[6],0.138
same,cell viability (log2),[3],0.144
same,cell viability (log2),[4],0.0763
same,cell viability (log2),[7],0.0454
same,cell viability (log2),[8],0.0908
COc1c(C2COc3cc4c(cc3C2=O)CC(O)C(C)(C)O4)ccc2c1CCC(C)(C)O2 (centres undefined),cell viability (log2),[1],0.0719
same,cell viability (log2),[2],0.0278
same,cell viability (log2),[3],0.0883
same,cell viability (log2),[4],0.0229
CNC(=O)CN(CCN(CCN(CC(=O)[O-])CC(=O)NC)CC(=O)[O-])CC(=O)[O-].O.[Gd+3],cell viability (log2),[9],0.106
same,cell viability (log2),[10],-0.0293
same,cell viability (log2),[11],0.00861
same,cell viability (log2),[12],0.114
same,cell viability (log2),[13],0.0946
same,cell viability (log2),[14],0.0839
same,cell viability (log2),[15],0.127
same,cell viability (log2),[16],0.127
same,cell viability (log2),[17],0.0841
same,cell viability (log2),[18],0.116
same,cell viability (log2),[19],0.0924
same,cell viability (log2),[20],0.134
C=C1[C@@H]([C@@]2(C)C=CC(=O)C(C)(C)[C@@H]2CC(=O)OC)CC[C@@]2(C)C(c3ccoc3)OC(=O)[C@H]3O[C@]132 (some centres undefined),cell viability (log2),[1],0.109
same,cell viability (log2),[2],0.0181
same,cell viability (log2),[3],0.0641
same,cell viability (log2),[4],0.0727
CC(=O)O[C@@H]1CC2C(C)(C)[C@H](O)C[C@H](O)[C@]2(C)C2CC[C@@]3(C)[C@H](c4ccoc4)OC(=O)[C@H]4O[C@]43[C@@]21C (some centres undefined),cell viability (log2),[1],0.0571
same,cell viability (log2),[2],0.106
same,cell viability (log2),[3],0.13
same,cell viability (log2),[4],0.11
O[C@H]1[C@H]2c3cc4c(cc3CN3CCC(=C[C@@H]1O)[C@H]23)OCO4,cell viability (log2),[1],0.0121
same,cell viability (log2),[2],0.0722
same,cell viability (log2),[3],0.0564
same,cell viability (log2),[4],-0.019
CO[C@H]1C=C[C@@]23c4cc5c(cc4CN(C[C@@H]2O)[C@H]3C1)OCO5,cell viability (log2),[1],0.0568
same,cell viability (log2),[2],0.0269
same,cell viability (log2),[3],-0.415 (active)
same,cell viability (log2),[4],-0.623 (active)
CSc1ccc(CN2CCN(Cc3ccco3)CC2)cc1,cell viability (log2),[1],0.0257
same,cell viability (log2),[2],0.0474
same,cell viability (log2),[3],0.00049
same,cell viability (log2),[4],0.109
CC[C@H](CO)Nc1nc(NCc2ccccc2)c2ncn(C(C)C)c2n1,cell viability (log2),[21],0.0954
same,cell viability (log2),[22],0.0682
same,cell viability (log2),[9],0.0283
same,cell viability (log2),[10],-0.038
same,cell viability (log2),[1],0.0519
same,cell viability (log2),[2],0.0253
same,cell viability (log2),[5],0.213
same,cell viability (log2),[6],0.0581
same,cell viability (log2),[11],0.0653
same,cell viability (log2),[12],0.0646
same,cell viability (log2),[13],-0.0162
same,cell viability (log2),[14],0.042
same,cell viability (log2),[3],0.0221
same,cell viability (log2),[4],0.0445
same,cell viability (log2),[7],-0.591 (active)
same,cell viability (log2),[8],-0.646 (active)
same,cell viability (log2),[15],0.0824
same,cell viability (log2),[16],-0.0161
same,cell viability (log2),[17],0.118
same,cell viability (log2),[18],0.0527
same,cell viability (log2),[23],-0.0359
same,cell viability (log2),[24],0.0272
same,cell viability (log2),[19],0.0337
same,cell viability (log2),[20],0.0206
CC(C)n1cnc2c(NCc3ccccc3)nc(NCCO)nc21,cell viability (log2),[21],0.171
same,cell viability (log2),[22],-0.0915
same,cell viability (log2),[1],0.129
same,cell viability (log2),[2],-0.0331
same,cell viability (log2),[5],0.226
same,cell viability (log2),[6],0.0704
same,cell viability (log2),[3],-0.011
same,cell viability (log2),[4],0.0676
same,cell viability (log2),[7],0.247
same,cell viability (log2),[8],0.0622
same,cell viability (log2),[23],-0.0635
same,cell viability (log2),[24],0.0737
